Experimental data: PubChem BioAssay (EPA / NIEHS)
Where “and” joins values, the source holds several entries; their conditions need not be identical. Identical values can stand only once. Records with an inconclusive call do not appear. Where a structure was tested more than once in an assay, its records may differ in their call. Calls of active or inactive are those of the source. Rule for the calls, unless noted: active = hit-call score of the fitted dose curve at least 0.9, where 1 is the maximum; inactive = score below 0.9.

Legend:
[1] = target: Bile acid receptor (Homo sapiens) (UniProt Q96RI1); assay: ATG_FXR_TRANS: Attagene TRANS-FACTORIAL HepG2 Assay for Farnesoid X Receptor (FXR) (AID 2282979; active = hit-call score of the fitted dose curve at least 0.9, where 1 is the maximum;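 note: hits raise reporter mRNA above DMSO so AC50 marks FXR activation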); conditions: HepG2 Attagene TRANS FXR-GAL4 reporter transcription
Outline: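 Chimeric FXR-GAL4 activity in transiently transfected human HepG2 liver cells is scored as induction of reporter mRNA after 24 h of dosing. Detection uses RT-PCR with fluorescent labelling and capillary electrophoresis, with DMSO serving as baseline.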

[2] = target: Oxysterols receptor LXR-alpha (Homo sapiens) (UniProt Q13133); assay: ATG_LXRa_TRANS: Attagene TRANS-FACTORIAL HepG2 Assay for human Liver X Receptor alpha (LXRa) (AID 2282980; active = hit-call score of the fitted dose curve at least 0.9, where 1 is the maximum); conditions: HepG2 Attagene TRANS reporter, LXRa transactivation
Outline: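 Transient HepG2 transfectants, 24 h dosing, RT-PCR/CE mRNA reporter quantitation; gain-of-signal vs DMSO.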

[3] = target: Hepatocyte nuclear factor 4-alpha (Homo sapiens) (UniProt P41235); assay: ATG_HNF4a_TRANS: Attagene TRANS-FACTORIAL HepG2 Assay for human Hepatocyte Nuclear Factor 4 alpha (HNF4a) (AID 2282982; active = hit-call score of the fitted dose curve at least 0.9, where 1 is the maximum); conditions: HepG2 HNF4a transactivation reporter, mRNA readout
Outline: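 Transfected HepG2 reporter cells are dosed for 24 h; reporter RNA is reverse-transcribed, amplified, fluorescently labelled and HpaI-digested before CE sizing. Positive-direction fit against DMSO.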

[4] = ATG_M_06_TRANS: Attagene TRANS-FACTORIAL HepG2 Assay for M06 Transcription Factor (Internal Marker) (AID 2282983; active = hit-call score of the fitted dose curve at least 0.9, where 1 is the maximum;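 note: reporter transcript level by RT-PCR then capillary electrophoresis fluorescence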); conditions: HepG2 Attagene TRANS M06 internal marker reporter
Outline: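 Measured by capillary electrophoresis of fluorescently labelled RT-PCR products, this endpoint reflects reporter mRNA in HepG2 cells harbouring exogenous NR-GAL4 reporter constructs after 24 h exposure, with DMSO as baseline.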

[5] = ATG_M_32_TRANS: Attagene TRANS-FACTORIAL HepG2 Assay for M32 Transcription Factor (Internal Marker) (AID 2282984; active = hit-call score of the fitted dose curve at least 0.9, where 1 is the maximum;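 note: transcript level of a background control reporter unit measured by RT-PCR and capillary electrophoresis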); conditions: HepG2 Attagene TRANS M32 internal marker reporter
Outline: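 Using transiently transfected HepG2 cells exposed to test chemicals for 24 h, reporter transcripts are converted to labelled cDNA fragments and quantified by capillary electrophoresis. DMSO defines the activity baseline.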

[6] = target: Nuclear receptor subfamily 4 group A member 2 (Homo sapiens) (UniProt P43354); assay: ATG_NURR1_TRANS: Attagene TRANS-FACTORIAL HepG2 Assay for human Nuclear Receptor Related Protein 1 (NURR1) (AID 2282985; active = hit-call score of the fitted dose curve at least 0.9, where 1 is the maximum); conditions: HepG2 Attagene TRANS reporter, mRNA readout
Outline: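 Cells: HepG2, transiently transfected. Exposure: 24 h. Detection: fluorescence of labelled RT-PCR products separated by capillary electrophoresis; upward fit versus DMSO.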

[7] = target: Transcriptional activator Myb (Homo sapiens) (UniProt P10242); assay: ATG_Myb_CIS: Attagene CIS-FACTORIAL HepG2 Assay for human Myeloblastosis (Myb) Proto-Oncogene Transcription Factor (AID 2282986); conditions: HepG2 Attagene CIS-FACTORIAL Myb reporter transcription; actives raise or lower the signal
Outline: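 Transiently transfected HepG2 cells, treated 24 h. Reporter mRNA quantified by RT-PCR/capillary electrophoresis; bidirectional fit relative to DMSO.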

[8] = target: Nuclear respiratory factor 1 (Homo sapiens) (UniProt Q16656); assay: ATG_NRF1_CIS: Attagene CIS-FACTORIAL HepG2 Assay for human Nuclear Respiratory Factor 1 (NRF1) Orphan Gene (AID 2282987); conditions: HepG2 NRF1 cis-element reporter, Attagene multiplex; actives raise or lower the signal
Outline: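 Cells (HepG2, transient MRTU transfection) are exposed to compound for 24 h, then RNA isolated and reporter mRNA amplified and fluorescently labelled. Fragments are separated by capillary electrophoresis; signal change is fitted bidirectionally relative to DMSO.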

[9] = target: Myc proto-oncogene protein (Homo sapiens) (UniProt P01106); assay: ATG_Myc_CIS: Attagene CIS-FACTORIAL HepG2 Assay for human Myelocytomatosis (Myc) Proto-Oncogene Transcription Factor (AID 2282990); conditions: HepG2, Attagene cis-reporter transcription factor activity; actives raise or lower the signal
Outline: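 Cells of the HepG2 human liver line bear multiple cis-driven reporter transcription units. Reporter mRNA after 24 h exposure is reverse-transcribed, amplified, labelled and resolved by capillary electrophoresis, with gain- or loss-of-signal fitting relative to DMSO.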

[10] = ATG_NF_kB_CIS: Attagene CIS-FACTORIAL HepG2 Assay for human Nuclear Factor Kappa B (NF-kB) (AID 2282991); conditions: HepG2 Attagene cis-factorial NF-kB reporter mRNA; actives raise or lower the signal
Outline: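 Measures mRNA induction of an NF-kB-responsive cis-element reporter in HepG2 cells transfected with multiple reporter units, sampled 24 h post-dosing; quantified by fluorescence after RT-PCR and capillary electrophoresis, fitted for activation or inhibition against DMSO.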

[11] = ATG_NRF2_ARE_CIS: Attagene CIS-FACTORIAL HepG2 Assay for human Nuclear Factor Erythroid 2 Related Factor 2 (NFR2) response to Antioxidant Response Elements (ARE) (AID 2282992); conditions: HepG2 Attagene ARE/NRF2 reporter, transcription factor activity; actives raise or lower the signal;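 for AC50: reporter mRNA level measured by RT-PCR and capillary electrophoresis fluorescence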
Outline: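 HepG2 cells transiently transfected with multiplexed cis-regulated reporter transcription units measure endogenous transcription factor activity. Reporter mRNA at 24 h is quantified by RT-PCR, fluorescent labelling and capillary electrophoresis, with bidirectional fitting relative to DMSO.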

[12] = ATG_Oct_MLP_CIS: Attagene CIS-FACTORIAL HepG2 Assay for human Octamer-Binding Transcription Factor (Oct) (AID 2282993); conditions: HepG2 Attagene cis-factorial Oct reporter, mRNA; actives raise or lower the signal
Outline: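 Transfected HepG2 cells, 24 h treatment. Reporter mRNA quantified by RT-PCR–capillary electrophoresis; bidirectional fitting against DMSO.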

[13] = target: Cellular tumor antigen p53 (Homo sapiens) (UniProt P04637); assay: ATG_p53_CIS: Attagene CIS-FACTORIAL HepG2 Assay for human p53 Transcription Factor (AID 2282994); conditions: HepG2 p53 cis-element reporter, Attagene mRNA; actives raise or lower the signal
Outline: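 HepG2 cells transiently transfected with multiplexed cis-regulated reporter transcription units read endogenous TF activity. After 24 h compound exposure, reporter mRNA was quantified by RT-PCR, fluorescent labelling, HpaI digestion and capillary electrophoresis; bidirectional fits versus DMSO baseline.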

[14] = BSK_3C_TissueFactor: BioMAP Diversity Plus: 3C Assay for Tissue Factor Biomarker Activity (AID 2282997); conditions: BioMAP 3C HUVEC, tissue factor biomarker readout; actives raise or lower the signal
Outline: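 Values derive from bidirectional curve fitting against DMSO of Tissue Factor ELISA signals, taken 24 h after dosing primary human umbilical vein endothelial cells.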

[15] = BSK_3C_uPAR: BioMAP Diversity Plus: 3C Assay for Urokinase-type plasminogen activator receptor (uPAR) Biomarker Activity (AID 2282998); conditions: BioMAP 3C HUVEC, uPAR biomarker ELISA; actives raise or lower the signal
Outline: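 Readout: ELISA for surface uPAR. System: human umbilical vein endothelial primary cells, 24 h after chemical exposure. Analysis: bidirectional fit, DMSO baseline.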

[16] = BSK_3C_VCAM1: BioMAP Diversity Plus: 3C Assay for Vascular cell adhesion molecule 1 (VCAM1) Biomarker Activity (AID 2282999); conditions: BioMAP 3C HUVEC, VCAM1 ELISA, cytokine-stimulated; actives raise or lower the signal
Outline: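 Endothelial cells from human umbilical vein are treated with test chemical. At 24 h, VCAM-1 is measured by ELISA, and responses in either direction are fitted relative to DMSO.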

[17] = BSK_4H_Eotaxin3: BioMAP Diversity Plus: 4H Assay for Eotaxin 3 Biomarker Activity (AID 2283000); conditions: primary human endothelial cells (HUVEC); actives raise or lower the signal
Outline: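 Endothelial primary cells (human umbilical vein) exposed to compound for 24 h. ELISA detection of Eotaxin-3.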

[18] = target: human Peroxisome Proliferator-activated Receptor alpha (PPARa), PPARA (gene 5465) (UniProt Q07869); assay: ATG_PPARa_TRANS: Attagene TRANS-FACTORIAL HepG2 Assay for human Peroxisome Proliferator-activated Receptor alpha (PPARa) (AID 2283001; active = hit-call score of the fitted dose curve at least 0.9, where 1 is the maximum)
Outline: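 Reporter transcripts from GAL4-UAS units in transfected HepG2 were quantified 24 h after dosing. Detection used reverse transcription, PCR, fluorescent primer extension and capillary electrophoresis, with DMSO as baseline.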

[19] = ATG_NFI_CIS: Attagene CIS-FACTORIAL HepG2 Assay for human Nuclear Factor I (NFI) (AID 2282989); conditions: HepG2 cis-regulatory reporter, NFI response element transcription; actives raise or lower the signal
Outline: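 Reporter transcription driven by endogenous transcription factors in HepG2 cells; 24 h treatment. Quantitation by labelled RT-PCR fragments on capillary electrophoresis, gain- or loss-of-signal relative to DMSO.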

[20] = target: Oxysterols receptor LXR-beta (Homo sapiens) (UniProt P55055); assay: ATG_LXRb_TRANS: Attagene TRANS-FACTORIAL HepG2 Assay for human Liver X Receptor beta (LXRb) (AID 2282981; active = hit-call score of the fitted dose curve at least 0.9, where 1 is the maximum); conditions: HepG2 Attagene TRANS GAL4-LXRb reporter, mRNA
Outline: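 Cells: HepG2, transiently transfected with GAL4-UAS reporter units plus LXRb-Gal4 fusion. Treatment: 24 h. Detection: reporter mRNA by RT-PCR, 6-FAM labelling, HpaI digestion, capillary electrophoresis.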

Measured: AC50

Sequence of Hepatocyte nuclear factor 4-alpha (Homo sapiens) (P41235 whole entry, looked up): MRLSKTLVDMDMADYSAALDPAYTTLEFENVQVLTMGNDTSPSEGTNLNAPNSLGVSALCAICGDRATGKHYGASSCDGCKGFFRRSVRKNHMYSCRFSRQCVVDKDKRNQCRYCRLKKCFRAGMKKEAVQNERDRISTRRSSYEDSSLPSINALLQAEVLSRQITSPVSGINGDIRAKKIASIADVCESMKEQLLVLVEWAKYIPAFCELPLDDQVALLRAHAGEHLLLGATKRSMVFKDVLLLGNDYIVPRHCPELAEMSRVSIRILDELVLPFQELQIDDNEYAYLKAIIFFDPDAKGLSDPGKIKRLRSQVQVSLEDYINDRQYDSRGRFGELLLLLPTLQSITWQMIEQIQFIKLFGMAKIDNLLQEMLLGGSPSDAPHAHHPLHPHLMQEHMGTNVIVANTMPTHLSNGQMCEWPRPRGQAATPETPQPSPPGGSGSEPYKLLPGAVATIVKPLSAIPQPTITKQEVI
Sequence of Transcriptional activator Myb (Homo sapiens) (P10242 whole entry, looked up): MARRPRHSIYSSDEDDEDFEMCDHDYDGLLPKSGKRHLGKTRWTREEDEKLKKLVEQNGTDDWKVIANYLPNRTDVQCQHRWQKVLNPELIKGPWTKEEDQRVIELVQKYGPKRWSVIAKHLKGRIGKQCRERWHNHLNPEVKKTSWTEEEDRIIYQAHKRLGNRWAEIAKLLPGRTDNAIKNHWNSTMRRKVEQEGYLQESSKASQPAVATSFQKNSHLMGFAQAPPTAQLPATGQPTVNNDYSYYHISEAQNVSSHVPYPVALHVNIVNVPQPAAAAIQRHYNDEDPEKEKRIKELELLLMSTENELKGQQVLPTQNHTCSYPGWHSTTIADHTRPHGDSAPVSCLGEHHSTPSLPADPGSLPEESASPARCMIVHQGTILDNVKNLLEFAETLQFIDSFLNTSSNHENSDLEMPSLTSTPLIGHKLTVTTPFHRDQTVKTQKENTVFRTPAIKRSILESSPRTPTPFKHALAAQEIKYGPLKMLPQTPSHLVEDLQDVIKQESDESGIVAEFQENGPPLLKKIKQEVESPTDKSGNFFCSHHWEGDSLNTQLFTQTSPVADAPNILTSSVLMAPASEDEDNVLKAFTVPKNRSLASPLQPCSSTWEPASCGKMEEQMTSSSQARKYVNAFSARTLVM
Sequence of Nuclear respiratory factor 1 (Homo sapiens) (Q16656 whole entry, looked up, the tested form may be a part): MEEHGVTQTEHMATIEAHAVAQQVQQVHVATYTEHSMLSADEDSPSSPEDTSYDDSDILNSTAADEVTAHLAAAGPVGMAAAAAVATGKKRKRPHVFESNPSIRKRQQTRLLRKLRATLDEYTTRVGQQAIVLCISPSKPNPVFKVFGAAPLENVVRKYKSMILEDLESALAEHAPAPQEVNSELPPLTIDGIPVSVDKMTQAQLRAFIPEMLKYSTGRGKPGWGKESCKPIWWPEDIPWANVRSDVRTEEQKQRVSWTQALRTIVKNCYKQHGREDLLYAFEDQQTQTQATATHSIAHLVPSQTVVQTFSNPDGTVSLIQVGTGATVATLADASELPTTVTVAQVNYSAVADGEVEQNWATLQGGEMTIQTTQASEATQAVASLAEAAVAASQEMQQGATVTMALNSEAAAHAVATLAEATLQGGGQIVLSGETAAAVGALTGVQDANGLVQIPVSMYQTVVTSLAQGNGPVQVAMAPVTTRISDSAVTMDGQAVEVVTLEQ
Sequence of Bile acid receptor (Homo sapiens) (Q96RI1 whole entry, looked up, the tested form may be a part): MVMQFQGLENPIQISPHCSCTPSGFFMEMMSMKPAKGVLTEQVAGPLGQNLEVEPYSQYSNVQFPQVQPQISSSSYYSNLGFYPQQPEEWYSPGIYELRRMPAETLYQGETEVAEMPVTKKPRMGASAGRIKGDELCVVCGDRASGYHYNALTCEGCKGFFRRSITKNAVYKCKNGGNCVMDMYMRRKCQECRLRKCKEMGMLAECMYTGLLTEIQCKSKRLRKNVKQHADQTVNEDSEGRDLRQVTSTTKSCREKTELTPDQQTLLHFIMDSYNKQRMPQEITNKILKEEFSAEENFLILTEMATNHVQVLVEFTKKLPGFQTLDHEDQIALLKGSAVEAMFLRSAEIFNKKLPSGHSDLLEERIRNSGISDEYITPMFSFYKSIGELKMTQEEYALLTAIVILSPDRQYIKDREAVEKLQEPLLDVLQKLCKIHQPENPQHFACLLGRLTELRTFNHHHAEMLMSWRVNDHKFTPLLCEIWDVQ
Sequence of Nuclear receptor subfamily 4 group A member 2 (Homo sapiens) (P43354 whole entry, looked up): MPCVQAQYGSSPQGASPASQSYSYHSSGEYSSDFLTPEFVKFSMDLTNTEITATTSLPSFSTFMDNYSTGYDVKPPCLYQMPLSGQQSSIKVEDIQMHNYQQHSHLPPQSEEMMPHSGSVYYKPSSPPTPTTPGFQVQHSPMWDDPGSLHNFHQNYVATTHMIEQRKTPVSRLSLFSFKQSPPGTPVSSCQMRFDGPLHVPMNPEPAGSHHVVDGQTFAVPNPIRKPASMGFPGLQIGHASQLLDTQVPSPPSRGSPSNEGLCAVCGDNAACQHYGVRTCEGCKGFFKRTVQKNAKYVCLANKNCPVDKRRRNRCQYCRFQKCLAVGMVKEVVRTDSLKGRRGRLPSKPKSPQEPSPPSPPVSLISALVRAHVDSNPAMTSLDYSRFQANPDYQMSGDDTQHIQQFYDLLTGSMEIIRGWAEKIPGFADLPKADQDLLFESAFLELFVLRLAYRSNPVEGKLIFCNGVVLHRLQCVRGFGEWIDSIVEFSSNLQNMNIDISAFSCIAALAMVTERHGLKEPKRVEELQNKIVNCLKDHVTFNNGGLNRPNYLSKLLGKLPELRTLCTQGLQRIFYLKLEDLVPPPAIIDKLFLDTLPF
Sequence of Myc proto-oncogene protein (Homo sapiens) (P01106 whole entry, looked up): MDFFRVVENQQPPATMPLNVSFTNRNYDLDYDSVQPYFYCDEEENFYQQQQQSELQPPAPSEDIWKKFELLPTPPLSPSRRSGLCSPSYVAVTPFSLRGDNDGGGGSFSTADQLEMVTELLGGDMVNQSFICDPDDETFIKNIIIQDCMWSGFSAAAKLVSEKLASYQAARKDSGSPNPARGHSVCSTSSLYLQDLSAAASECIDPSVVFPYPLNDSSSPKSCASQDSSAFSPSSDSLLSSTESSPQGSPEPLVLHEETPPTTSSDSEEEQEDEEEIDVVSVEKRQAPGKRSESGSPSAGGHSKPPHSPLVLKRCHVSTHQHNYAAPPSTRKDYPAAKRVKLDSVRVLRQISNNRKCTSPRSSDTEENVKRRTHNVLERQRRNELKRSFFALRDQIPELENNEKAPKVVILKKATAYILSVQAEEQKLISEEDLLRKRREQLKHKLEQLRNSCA
Sequence of Oxysterols receptor LXR-alpha (Homo sapiens) (Q13133 whole entry, looked up): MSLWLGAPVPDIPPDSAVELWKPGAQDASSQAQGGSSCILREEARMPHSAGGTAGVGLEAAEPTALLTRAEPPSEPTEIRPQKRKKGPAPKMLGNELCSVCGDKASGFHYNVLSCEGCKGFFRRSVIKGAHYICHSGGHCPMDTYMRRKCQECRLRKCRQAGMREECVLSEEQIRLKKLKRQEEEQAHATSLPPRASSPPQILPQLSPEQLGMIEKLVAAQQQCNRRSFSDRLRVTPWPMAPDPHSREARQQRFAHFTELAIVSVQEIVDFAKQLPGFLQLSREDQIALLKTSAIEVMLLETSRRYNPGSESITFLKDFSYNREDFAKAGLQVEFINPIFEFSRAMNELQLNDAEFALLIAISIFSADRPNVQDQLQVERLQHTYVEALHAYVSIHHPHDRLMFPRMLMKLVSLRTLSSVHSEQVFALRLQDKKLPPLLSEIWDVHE
Sequence of human Peroxisome Proliferator-activated Receptor alpha (PPARa), PPARA (gene 5465) (Q07869 whole entry, looked up, the tested form may be a part): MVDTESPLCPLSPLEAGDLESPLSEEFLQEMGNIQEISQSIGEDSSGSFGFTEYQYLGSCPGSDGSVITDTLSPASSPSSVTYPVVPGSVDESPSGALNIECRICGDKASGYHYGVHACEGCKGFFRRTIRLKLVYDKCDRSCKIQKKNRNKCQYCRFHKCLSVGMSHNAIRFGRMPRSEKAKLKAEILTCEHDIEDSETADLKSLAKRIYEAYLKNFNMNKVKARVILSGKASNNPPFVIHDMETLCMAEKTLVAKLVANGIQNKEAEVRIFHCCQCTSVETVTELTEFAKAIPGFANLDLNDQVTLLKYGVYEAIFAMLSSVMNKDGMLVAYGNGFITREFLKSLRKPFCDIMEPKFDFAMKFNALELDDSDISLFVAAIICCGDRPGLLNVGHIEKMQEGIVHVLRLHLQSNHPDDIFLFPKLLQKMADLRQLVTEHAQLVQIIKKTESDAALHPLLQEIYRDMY
Sequence of Cellular tumor antigen p53 (Homo sapiens) (P04637 whole entry, looked up): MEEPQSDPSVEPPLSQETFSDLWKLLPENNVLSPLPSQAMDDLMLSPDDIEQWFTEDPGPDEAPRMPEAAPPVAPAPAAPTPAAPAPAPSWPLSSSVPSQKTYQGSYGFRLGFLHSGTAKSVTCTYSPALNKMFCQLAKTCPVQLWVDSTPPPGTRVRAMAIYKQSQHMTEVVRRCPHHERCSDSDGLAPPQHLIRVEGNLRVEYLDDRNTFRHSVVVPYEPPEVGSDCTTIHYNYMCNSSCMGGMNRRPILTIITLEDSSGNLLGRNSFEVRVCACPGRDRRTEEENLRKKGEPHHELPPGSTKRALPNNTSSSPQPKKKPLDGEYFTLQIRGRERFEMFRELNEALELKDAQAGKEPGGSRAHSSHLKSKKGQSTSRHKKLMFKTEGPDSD
Sequence of Oxysterols receptor LXR-beta (Homo sapiens) (P55055 whole entry, looked up, the tested form may be a part): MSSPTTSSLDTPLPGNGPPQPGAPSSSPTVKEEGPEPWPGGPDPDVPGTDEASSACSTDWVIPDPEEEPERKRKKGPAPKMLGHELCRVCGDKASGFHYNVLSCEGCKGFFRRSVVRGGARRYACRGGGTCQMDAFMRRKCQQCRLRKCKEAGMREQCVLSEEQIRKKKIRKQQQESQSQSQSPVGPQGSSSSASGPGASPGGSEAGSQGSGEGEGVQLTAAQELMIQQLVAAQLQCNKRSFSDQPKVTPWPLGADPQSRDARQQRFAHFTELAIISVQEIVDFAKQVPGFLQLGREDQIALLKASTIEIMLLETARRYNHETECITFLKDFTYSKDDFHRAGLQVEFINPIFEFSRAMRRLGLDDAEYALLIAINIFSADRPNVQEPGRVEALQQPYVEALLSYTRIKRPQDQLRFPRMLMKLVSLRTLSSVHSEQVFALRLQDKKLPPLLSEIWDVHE

OCC(F)(F)OC(F)(F)C(F)(F)OC(F)(F)C(F)(F)OC(F)(F)F
active: [13] 76.8 µM | [14] 30 µM and 47.3 µM | [15] 43.9 µM and 46.4 µM | [16] 36.1 µM and 50.3 µM | [17] 22.3 µM and 42.2 µM
inactive: [1] | [2] | [3] | [4] | [5] | [6] | [7] | [8] | [9] | [10] | [11] | [12] | [13] | [18]

CCOP(=S)(NC(C)C)Oc1ccccc1C(=O)OC(C)C (stereo not drawn)
inactive: [1] | [3] | [4] | [7] | [19] | [9] | [11] | [12] | [13] | [14] | [16] | [17]
active: [6] 57.4 µM

O=[N+]([O-])c1cc(Cl)ccc1Cl
inactive: [1] | [2] | [4] | [5] | [7] | [8] | [19] | [9] | [10] | [11] | [12] | [13]

O=S1(=O)OCC2C(CO1)C1(Cl)C(Cl)=C(Cl)C2(Cl)C1(Cl)Cl (stereo not drawn)
active: [9] 172 µM | [10] 8.15 µM | [11] 44.5 µM | [12] 170 µM | [13] 18.3 µM | [17] 13.1 µM
inactive: [1] | [2] | [4] | [5] | [7] | [8] | [14] | [16]

Cc1ccc([N+](=O)[O-])cc1C
inactive: [1] | [3] | [4] | [5] | [7] | [8] | [19] | [9] | [10] | [11] | [12] | [14] | [16] | [17] | [18]

CC(C)(C)N(NC(=O)c1ccc(Cl)cc1)C(=O)c1ccccc1
inactive: [1] | [2] | [4] | [6] | [7] | [19] | [9] | [11] | [12]

Oc1ccc(I)cc1
active: [11] 67.3 µM
inactive: [1] | [20] | [4] | [5] | [6] | [7] | [8] | [9] | [10] | [12] | [13] | [18]

N#Cc1ccc(O)cc1
inactive: [1] | [3] | [4] | [5] | [6] | [7] | [8] | [19] | [9] | [10] | [11] | [12] | [13]
